Results published in the supplement of paper PMC10849652.
Of roughly 7,900 targets only a part is listed; those with a hit were picked by preference. About 0.6% of all pairs of compound and target were hits. Values without a mark were called inactive.

Assays:
Test in all cases: log2 fold change, soluble protein after heating vs DMSO (PISA); higher = thermal stabilisation; K562 cells, 10 uM, 30 min; active = over 0.2 and 3.5 SD of the protein, either way, in both replicates (recomputed)
[1] = compound: CS(=O)(=O)c1ccc(-c2cnc(N)c(C(=O)Nc3ccccc3)n2)cc1
Outline: (§1)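 K562 cells at 2×10^6 cells/mL were treated for 30 min with 10 μM compound, and aliquots were heated for 3 min over 48°C-58°C before pooling. Extraction used PBS with 0.5% NP-40 at 4°C, and soluble protein was the supernatant after 21,000xg for 90 min, measured by TMTpro 16plex LC-MS/MS with channel sums equalised. Thermal stability values, relative to control samples and from duplicates, are log2 fold changes.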

crizotinib = compound: C[C@@H](Oc1cc(-c2cnn(C3CCNCC3)c2)cnc1N)c1c(Cl)ccc(F)c1Cl [crizotinib]
Outline: as §1

[2] = compound: C[C@@H]1COCCN1C2=NC(=NC(=C2)C3(CC3)S(=O)(=O)C)C4=C5C=CNC5=CC=C4
Outline: as §1

[3] = compound: C[C@H](C1=CC=C(C=C1)C(=O)NC2=C3C=CNC3=NC=C2)N
Outline: as §1

duvelisib = compound: C[C@H](Nc1ncnc2nc[nH]c12)c1cc2cccc(Cl)c2c(=O)n1-c1ccccc1 [duvelisib]
Outline: as §1

gandotinib = compound: Cc1cc(Nc2cc(CN3CCOCC3)c3nc(C)c(Cc4ccc(Cl)cc4F)n3n2)n[nH]1 [gandotinib]
Outline: as §1

tozasertib = compound: Cc1cc(Nc2cc(N3CCN(C)CC3)nc(Sc3ccc(NC(=O)C4CC4)cc3)n2)n[nH]1 [tozasertib]
Outline: as §1

[4] = compound: Cc1cc(SCc2sc(-c3ccc(C(F)(F)F)cc3)nc2C)ccc1OCC(=O)O
Outline: as §1

doramapimod = compound: Cc1ccc(-n2nc(C(C)(C)C)cc2NC(=O)Nc2ccc(OCCN3CCOCC3)c3ccccc23)cc1 [doramapimod]
Outline: as §1

ispinesib = compound: Cc1ccc(C(=O)N(CCCN)[C@@H](c2nc3cc(Cl)ccc3c(=O)n2Cc2ccccc2)C(C)C)cc1 [ispinesib]
Outline: as §1

bafetinib = compound: Cc1ccc(NC(=O)c2ccc(CN3CC[C@H](N(C)C)C3)c(C(F)(F)F)c2)cc1Nc1nccc(-c2cncnc2)n1 [bafetinib]
Outline: as §1

[5] = compound: Cc1cccc(CC(=O)N2CCc3c2ccc(-c2cn(C)c4ncnc(N)c24)c3F)n1
Outline: as §1

nilotinib = compound: Cc1cn(-c2cc(NC(=O)c3ccc(C)c(Nc4nccc(-c5cccnc5)n4)c3)cc(C(F)(F)F)c2)cn1 [nilotinib]
Outline: as §1

[6] = compound: Cc1nc(Nc2n[nH]c3c2CN(C(=O)N[C@H](CN(C)C)c2ccccc2)C3(C)C)c2sccc2n1
Outline: as §1

dasatinib = compound: Cc1nc(Nc2ncc(C(=O)Nc3c(C)cccc3Cl)s2)cc(N2CCN(CCO)CC2)n1 [dasatinib]
Outline: as §1

[7] = compound: Cc1ncc(-c2ccnc(Nc3ccc(S(C)(=O)=O)cc3)n2)n1C(C)C
Outline: as §1

[8] = compound: Cn1cc(-c2ccc3c(c2)CCN3C(=O)Cc2cccc(C(F)(F)F)c2)c2c(N)ncnc21
Outline: as §1

[9] = compound: Cn1cc(-c2ccc3nnc(C(F)(F)c4ccc5ncccc5c4)n3n2)cn1
Outline: as §1

tipifarnib = compound: Cn1cncc1[C@@](N)(c1ccc(Cl)cc1)c1ccc2c(c1)c(-c1cccc(Cl)c1)cc(=O)n2C [tipifarnib]
Outline: as §1

mubritinib = compound: FC(F)(F)c1ccc(/C=C/c2nc(COc3ccc(CCCCn4ccnn4)cc3)co2)cc1 [mubritinib]
Outline: as §1

Sequence of UniProt Q15436 (Q15436 whole entry, looked up): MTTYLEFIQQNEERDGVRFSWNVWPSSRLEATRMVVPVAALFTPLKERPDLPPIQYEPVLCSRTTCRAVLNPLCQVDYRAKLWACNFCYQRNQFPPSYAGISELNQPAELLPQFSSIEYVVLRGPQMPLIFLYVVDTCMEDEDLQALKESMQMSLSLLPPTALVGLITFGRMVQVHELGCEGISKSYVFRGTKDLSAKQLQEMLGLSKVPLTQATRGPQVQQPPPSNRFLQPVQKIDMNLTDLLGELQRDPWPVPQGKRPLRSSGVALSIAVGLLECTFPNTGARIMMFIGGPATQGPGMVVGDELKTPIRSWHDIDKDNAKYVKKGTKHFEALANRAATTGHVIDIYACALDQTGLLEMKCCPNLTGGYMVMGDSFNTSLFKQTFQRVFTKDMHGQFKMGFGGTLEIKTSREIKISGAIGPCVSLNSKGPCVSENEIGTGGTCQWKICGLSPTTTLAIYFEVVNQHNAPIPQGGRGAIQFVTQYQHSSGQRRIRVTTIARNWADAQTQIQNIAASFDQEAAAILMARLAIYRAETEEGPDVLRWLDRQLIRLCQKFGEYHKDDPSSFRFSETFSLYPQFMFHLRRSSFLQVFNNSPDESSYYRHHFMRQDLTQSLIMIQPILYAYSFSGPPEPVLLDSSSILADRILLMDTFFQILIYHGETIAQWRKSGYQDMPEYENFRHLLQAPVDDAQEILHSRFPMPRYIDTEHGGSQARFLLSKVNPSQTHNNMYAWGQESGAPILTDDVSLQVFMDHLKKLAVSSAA
Sequence of UniProt P46063 (P46063 whole entry, looked up): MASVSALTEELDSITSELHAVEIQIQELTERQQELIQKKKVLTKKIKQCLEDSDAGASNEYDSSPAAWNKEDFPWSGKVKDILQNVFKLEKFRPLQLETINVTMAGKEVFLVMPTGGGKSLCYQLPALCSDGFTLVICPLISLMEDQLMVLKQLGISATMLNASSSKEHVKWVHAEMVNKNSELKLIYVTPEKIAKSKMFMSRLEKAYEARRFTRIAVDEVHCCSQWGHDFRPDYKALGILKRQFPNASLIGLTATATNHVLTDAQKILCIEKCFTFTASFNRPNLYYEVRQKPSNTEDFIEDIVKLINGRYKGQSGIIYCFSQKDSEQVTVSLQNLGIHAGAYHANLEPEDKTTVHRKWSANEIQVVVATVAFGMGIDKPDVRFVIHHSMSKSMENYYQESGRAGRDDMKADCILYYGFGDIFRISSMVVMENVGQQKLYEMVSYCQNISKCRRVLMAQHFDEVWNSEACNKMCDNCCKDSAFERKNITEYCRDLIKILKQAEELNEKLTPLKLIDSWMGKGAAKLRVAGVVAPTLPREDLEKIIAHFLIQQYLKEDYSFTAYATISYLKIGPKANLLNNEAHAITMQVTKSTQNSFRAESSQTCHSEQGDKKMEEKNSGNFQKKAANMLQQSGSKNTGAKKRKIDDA
Sequence of UniProt Q9UPN6 (Q9UPN6 whole entry, looked up): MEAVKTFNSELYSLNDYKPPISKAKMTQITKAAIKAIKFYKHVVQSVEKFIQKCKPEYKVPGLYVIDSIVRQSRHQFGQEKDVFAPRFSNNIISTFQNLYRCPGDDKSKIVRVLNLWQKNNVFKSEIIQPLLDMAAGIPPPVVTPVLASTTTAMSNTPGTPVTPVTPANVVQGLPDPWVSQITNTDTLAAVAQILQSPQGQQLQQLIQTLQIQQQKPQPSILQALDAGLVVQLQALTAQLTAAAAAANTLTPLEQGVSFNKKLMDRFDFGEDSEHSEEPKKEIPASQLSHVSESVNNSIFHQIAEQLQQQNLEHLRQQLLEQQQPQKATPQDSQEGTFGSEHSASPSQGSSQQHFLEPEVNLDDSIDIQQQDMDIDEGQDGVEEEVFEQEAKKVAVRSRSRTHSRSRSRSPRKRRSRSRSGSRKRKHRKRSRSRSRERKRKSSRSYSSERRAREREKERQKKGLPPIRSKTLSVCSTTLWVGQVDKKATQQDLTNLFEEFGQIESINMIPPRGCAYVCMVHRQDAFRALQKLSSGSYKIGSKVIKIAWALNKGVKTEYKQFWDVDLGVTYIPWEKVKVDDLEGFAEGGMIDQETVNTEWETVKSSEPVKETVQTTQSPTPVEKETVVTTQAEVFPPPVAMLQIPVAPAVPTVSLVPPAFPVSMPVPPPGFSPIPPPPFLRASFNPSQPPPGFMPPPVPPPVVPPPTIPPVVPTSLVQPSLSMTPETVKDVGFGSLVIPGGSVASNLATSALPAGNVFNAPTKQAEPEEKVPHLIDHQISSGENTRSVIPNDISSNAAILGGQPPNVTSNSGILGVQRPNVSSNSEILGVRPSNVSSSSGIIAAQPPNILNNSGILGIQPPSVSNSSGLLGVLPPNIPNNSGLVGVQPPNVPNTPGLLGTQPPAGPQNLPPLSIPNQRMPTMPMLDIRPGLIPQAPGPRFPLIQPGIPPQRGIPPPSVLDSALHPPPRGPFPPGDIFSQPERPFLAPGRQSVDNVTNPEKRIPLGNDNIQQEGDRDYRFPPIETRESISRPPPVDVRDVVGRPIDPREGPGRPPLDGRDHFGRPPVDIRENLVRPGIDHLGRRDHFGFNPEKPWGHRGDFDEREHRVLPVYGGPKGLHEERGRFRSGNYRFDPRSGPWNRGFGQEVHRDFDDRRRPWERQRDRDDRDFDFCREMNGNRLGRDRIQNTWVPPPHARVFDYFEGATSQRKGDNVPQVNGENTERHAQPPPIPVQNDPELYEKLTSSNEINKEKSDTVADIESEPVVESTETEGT
Sequence of UniProt Q9H082 (Q9H082 whole entry, looked up): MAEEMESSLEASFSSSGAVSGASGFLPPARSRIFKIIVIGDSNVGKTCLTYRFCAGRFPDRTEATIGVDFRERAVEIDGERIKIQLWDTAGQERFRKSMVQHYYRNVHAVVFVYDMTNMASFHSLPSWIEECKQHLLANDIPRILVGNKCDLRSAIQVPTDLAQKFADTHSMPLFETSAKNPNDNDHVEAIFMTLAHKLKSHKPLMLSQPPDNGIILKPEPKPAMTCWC
Sequence of UniProt Q9HB40 (Q9HB40 whole entry, looked up): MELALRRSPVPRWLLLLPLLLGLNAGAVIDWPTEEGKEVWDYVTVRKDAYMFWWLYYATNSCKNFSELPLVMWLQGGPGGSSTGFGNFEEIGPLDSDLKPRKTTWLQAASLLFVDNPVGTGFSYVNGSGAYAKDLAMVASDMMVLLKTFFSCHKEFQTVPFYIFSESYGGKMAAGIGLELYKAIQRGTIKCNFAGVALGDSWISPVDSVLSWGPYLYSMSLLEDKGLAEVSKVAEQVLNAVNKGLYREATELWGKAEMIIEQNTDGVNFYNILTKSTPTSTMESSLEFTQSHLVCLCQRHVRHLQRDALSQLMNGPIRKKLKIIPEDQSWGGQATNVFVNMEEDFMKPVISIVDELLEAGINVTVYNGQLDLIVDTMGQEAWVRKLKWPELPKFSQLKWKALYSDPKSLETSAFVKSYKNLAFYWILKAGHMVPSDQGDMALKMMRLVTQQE
Sequence of UniProt Q9P2N5 (Q9P2N5 whole entry, looked up): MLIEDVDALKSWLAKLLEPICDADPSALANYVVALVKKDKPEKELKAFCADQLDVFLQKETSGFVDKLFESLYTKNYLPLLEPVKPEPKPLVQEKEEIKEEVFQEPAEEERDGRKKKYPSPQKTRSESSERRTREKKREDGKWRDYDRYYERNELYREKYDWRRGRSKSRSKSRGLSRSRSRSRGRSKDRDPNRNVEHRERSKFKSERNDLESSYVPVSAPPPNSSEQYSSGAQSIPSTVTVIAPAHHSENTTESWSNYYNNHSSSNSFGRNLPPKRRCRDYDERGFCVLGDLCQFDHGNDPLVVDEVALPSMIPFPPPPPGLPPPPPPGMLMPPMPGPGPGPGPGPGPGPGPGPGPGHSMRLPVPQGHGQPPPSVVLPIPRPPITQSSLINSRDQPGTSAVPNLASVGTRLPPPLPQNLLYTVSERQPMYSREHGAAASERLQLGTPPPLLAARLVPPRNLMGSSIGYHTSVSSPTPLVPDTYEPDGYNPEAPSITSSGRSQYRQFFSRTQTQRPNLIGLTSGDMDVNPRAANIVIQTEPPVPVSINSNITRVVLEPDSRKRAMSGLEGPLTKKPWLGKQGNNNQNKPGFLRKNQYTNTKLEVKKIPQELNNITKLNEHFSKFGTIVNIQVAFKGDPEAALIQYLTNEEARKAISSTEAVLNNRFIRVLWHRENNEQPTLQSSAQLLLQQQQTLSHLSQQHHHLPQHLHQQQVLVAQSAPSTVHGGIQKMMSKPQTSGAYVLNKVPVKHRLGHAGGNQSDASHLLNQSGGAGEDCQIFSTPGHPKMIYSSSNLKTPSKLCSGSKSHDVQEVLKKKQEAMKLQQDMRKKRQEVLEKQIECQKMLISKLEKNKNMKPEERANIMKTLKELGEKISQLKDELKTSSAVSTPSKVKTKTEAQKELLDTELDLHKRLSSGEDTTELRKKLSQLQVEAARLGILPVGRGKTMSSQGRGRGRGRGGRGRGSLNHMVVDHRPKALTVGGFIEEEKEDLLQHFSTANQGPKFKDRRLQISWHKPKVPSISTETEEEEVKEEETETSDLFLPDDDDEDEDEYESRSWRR
Sequence of UniProt Q6NUM9 (Q6NUM9 whole entry, looked up): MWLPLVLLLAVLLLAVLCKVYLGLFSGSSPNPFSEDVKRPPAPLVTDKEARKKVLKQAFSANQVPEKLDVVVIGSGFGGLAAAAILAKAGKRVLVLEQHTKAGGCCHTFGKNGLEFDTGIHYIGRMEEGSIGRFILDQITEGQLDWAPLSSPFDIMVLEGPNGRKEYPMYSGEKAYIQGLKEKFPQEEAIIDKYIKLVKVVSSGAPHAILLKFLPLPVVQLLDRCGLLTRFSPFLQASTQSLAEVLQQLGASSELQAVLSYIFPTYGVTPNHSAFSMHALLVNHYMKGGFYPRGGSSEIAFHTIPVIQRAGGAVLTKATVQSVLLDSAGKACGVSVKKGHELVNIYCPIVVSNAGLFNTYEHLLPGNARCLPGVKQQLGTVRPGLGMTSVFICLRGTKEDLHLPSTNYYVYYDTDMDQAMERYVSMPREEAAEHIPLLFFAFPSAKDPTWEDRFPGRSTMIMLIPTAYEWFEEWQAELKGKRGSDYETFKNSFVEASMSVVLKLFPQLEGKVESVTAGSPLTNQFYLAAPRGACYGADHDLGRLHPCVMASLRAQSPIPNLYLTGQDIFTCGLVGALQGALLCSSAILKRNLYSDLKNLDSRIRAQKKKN

Row | Target | log2 fold change [1] | log2 fold change (crizotinib) | log2 fold change [2] | log2 fold change [3] | log2 fold change (duvelisib) | log2 fold change (gandotinib) | log2 fold change (tozasertib) | log2 fold change [4] | log2 fold change (doramapimod) | log2 fold change (ispinesib) | log2 fold change (bafetinib) | log2 fold change [5] | log2 fold change (nilotinib) | log2 fold change [6] | log2 fold change (dasatinib) | log2 fold change [7] | log2 fold change [8] | log2 fold change [9] | log2 fold change (tipifarnib) | log2 fold change (mubritinib)
1 | RAC3 (UniProt P60763) | 0.074 | 0.097 | 0.073 | -0.027 | 0.145 | 0 | -0.086 | 0.005 | 0.262 (active) | -0.013 | 0.015 | -0.221 | 0.03 | 0.036 | -0.169 | -0.016 | 0.107 | 0.064 | 0.03 | -0.008
2 | RETSAT (UniProt Q6NUM9) | -0.038 | 0.005 | -0.129 | -0.003 | 0.083 | 0.284 | -0.103 | 0.036 | 0.147 | -0.008 | -0.011 | -0.034 | 0.154 | -0.076 | -0.001 | 0.511 (active) | 0.045 | -0.002 | -0.052 | 0.182
3 | SCAF11 (UniProt Q99590) | 0.021 | -0.06 | -0.069 | 0.229 | -0.069 | 0.543 | -0.037 | -0.106 | -0.05 | -0.012 | 0.173 | -0.144 | 0.078 | -0.007 | 0.144 | 0.379 | -0.05 | -0.03 | 0.067 | 0.052
4 | RECQL (UniProt P46063) | 0.031 | 0.033 | 0.112 | -0.082 | 0.051 | -0.057 | 0.001 | 0.003 | -0.011 | 0.056 | 0.005 | -0.019 | 0.025 | 0.006 | -0.043 | -0.033 | 0.055 | -0.006 | -0.034 | 0.017
5 | RABGGTA (UniProt Q92696) | -0.035 | -0.076 | 0.046 | -0.058 | 0.045 | -0.004 | -0.036 | -0.008 | 0.017 | 0.026 | -0.019 | 0.027 | 0.033 | -0.088 | 0.076 | -0.076 | 0.089 | -0.015 | 0.08 | 0.002
6 | SCPEP1 (UniProt Q9HB40) | -0.03 | -0.254 (active) | -0.041 | -0.028 | 0.083 | 0.127 | -0.03 | 0.032 | -0.032 | -0.163 | -0.499 (active) | -0.013 | 0.028 | -0.006 | -0.007 | -0.004 | 0.023 | 0.034 | 0.026 | 0.04
7 | RAB3GAP2 (UniProt Q9H2M9) | 0.019 | -0.064 | -0.024 | 0.213 | -0.046 | 0.003 | 0.048 | 0.119 | 0.046 | -0.097 | 0.059 | 0.091 | -0.026 | -0.088 | -0.14 | 0.006 | -0.077 | -0.029 | -0.046 | -0.087
8 | SCAF8 isoform 2 (UniProt Q9UPN6) | 0.085 | -0.011 | 0.1 | -0.018 | 0.053 | -0.098 | -0.039 | 0.065 | 0.003 | -0.181 | -0.024 | 0.019 | -0.032 | -0.208 | -0.212 | 0.069 | 0.064 | 0.008 | -0.027 | 0.023
9 | RPL31 (UniProt P62899) | -0.08 | 0.079 | -0.56 | 0.396 | -0.158 | 0.35 | 0.029 | -0.001 | 0.173 | -0.167 | 0.342 | 0.024 | 0.001 | 0.179 | 0.14 | -0.041 | -0.231 | -0.082 | 0.151 | -0.095
10 | RBM27 (UniProt Q9P2N5) | 0.006 | 0.021 | 0.026 | -0.174 | 0.001 | -0.019 | 0.027 | 0.09 | -0.035 | -0.122 | 0.007 | 0.078 | 0.019 | -0.91 (active) | -0.07 | -0.07 | 0.053 | 0.041 | -0.005 | 0.023
11 | RSL1D1 (UniProt O76021) | -0.146 | 0.037 | -0.33 | 0.456 | -0.169 | 0.146 | 0.066 | -0.037 | 0.312 | 0.251 | 0.288 | -0.027 | 0.117 | 0.109 | 0.239 | 0.264 | -0.427 | -0.18 | 0.15 | -0.244
12 | RSF1 (UniProt Q96T23) | 0.056 | -0.054 | -0.002 | -0.058 | 0.108 | -0.104 | 0.228 | 0.194 | 0.043 | 0.087 | 0.117 | -0.027 | 0.087 | -0.102 | -0.082 | -0.096 | 0.046 | 0.079 | -0.222 | 0.237
13 | SEC23A (UniProt Q15436) | 0.001 | -0.016 | 0.061 | -0.102 | 0.017 | -0.109 | 0.021 | 0.03 | -0.092 | 0.023 | -0.011 | 0.024 | -0.012 | 0.014 | -0.07 | -0.009 | -0.018 | -0.052 | -0.013 | -0.002
14 | RAB33B (UniProt Q9H082) | 0.007 | 0.106 | 0.064 | -0.037 | 0.058 | -0.095 | -0.032 | -0.038 | -0.021 | -0.065 | -0.01 | 0.012 | 0.01 | 0.018 | -0.058 | 0.022 | 0 | 0.151 | 0.024 | -0.01
15 | RPS13 (UniProt P62277) | -0.053 | 0.076 | -0.548 | 0.403 | -0.201 | 0.296 | 0.021 | -0.013 | 0.247 | -0.195 | 0.342 | 0 | 0.017 | 0.221 | 0.088 | -0.051 | -0.237 | -0.089 | 0.204 | -0.184
16 | RPS14 (UniProt P62263) | -0.049 | -0.075 | -0.22 | 0.183 | -0.131 | 0.056 | 0.016 | 0.023 | 0.071 | 0.002 | 0.265 | -0.061 | 0.029 | 0.184 | -0.011 | -0.047 | -0.081 | -0.091 | 0.07 | -0.05
